The values below come from PubChem BioAssay (Tox21).

A short description of assay [1]: qHTS assay to identify small molecule agonists of the estrogen receptor alpha (ER-alpha) signaling pathway in the presence of an antagonist - cell viability counter screen (AID 1259386).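 Further: series mostly up to about 92 µM; cells exposed to compounds for 22 h at 37 °C before the viability read; nearly all actives have a fitted effect of over 30% in size.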 The procedure, abridged:
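In this counter screen, compound effects on VM7Luc4E2 viability were tested in the presence of the antagonist ICI-182,780 at 10.0nM final. Compounds were dosed at 15 concentrations, exposure lasted 22hr, and the CellTiter-Fluor signal was read.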
(In general: In qHTS, concentration-response curves come from the screen itself.)

For assay [2], the target named is Progesterone receptor (Homo sapiens) (UniProt P06401). Kind of assay: qHTS assay to identify small molecule agonists of the progesterone receptor (PR) signaling pathway (AID 1346784; calls by dose curve; further: nearly all actives have a fitted effect of over 30% in size). In short, it runs like this:
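Beta-lactamase reporter read-out: after 16 hr compound treatment at 37C and a further 2 hr at room temperature with LiveBLAzer B/G FRET substrate, fluorescence was measured in PR-UAS-bla HEK 293T cells grown in 2% charcoal-stripped serum.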

Assay [3] has the same target. Kind of assay: qHTS assay to identify small molecule antagonists of the progesterone receptor (PR) signaling pathway (AID 1346795; active means well fitted inhibition curve with a large enough effect in the signal ratio in the repeat runs, not every such curve was filed as active; the % refers to the signal ratio; further: potency means the concentration at half of the fitted maximal effect). In short, it runs like this:
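Read-out is fluorescence from the LiveBLAzer B/G FRET substrate, cleaved by a UAS-controlled beta-lactamase in PR-UAS-bla HEK293T cells after 16 hr exposure to compound plus 1 nM promegestone (final), followed by 2 hr at room temperature.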

A short description of assay [4]: qHTS assay to identify small molecule antagonists of the progesterone receptor (PR) signaling pathway - cell viability counter screen (AID 1346798). Further: series mostly up to about 92 µM; nearly all actives have a fitted effect of over 50% in size. The procedure, abridged: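 HEK293T PR-UAS-bla, 2% charcoal-stripped FBS; 4 hr pre-plate; cpd + R5020, 16 h 37C; LiveBLAzer read first; then CellTiter-Glo 30 min RT, luminescence.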
A short description of assay [5]: qHTS assay to identify small molecule agonists of the progesterone receptor (PR) signaling pathway - cell viability counter screen (AID 1346799; calls by dose curve; further: nearly all actives have a fitted effect of over 45% in size). In short, it runs like this: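 Luminescence from CellTiter-Glo, added after the beta-lactamase FRET read in the same wells, gave cytotoxicity in PR-UAS-bla HEK293T cells treated with compounds for 16 hr at 37C.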
Assay [6] can be described thus: qHTS assay to identify small molecule antagonists of the TGF-beta/Smad signaling pathway - cell viability counter screen (AID 1346824). Further: nearly all actives have a fitted effect of over 50% in size. In short, it runs like this: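 SBE-bla HEK 293T cells, incubated overnight, then compound plus 0.25 ng/mL TGF-beta1 (stock added) for 5 hr at 37 C. Viability was read in the same wells by CellTiter-Glo luminescence after 30 min at room temperature.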

A short description of assay [7]: qHTS assay to identify small molecule agonists of the TGF-beta/Smad signaling pathway (AID 1346859; active means well fitted activation curve with a large enough effect in the signal ratio in the repeat runs, not every such curve was filed as active; the % refers to the signal ratio; further: series mostly up to about 77 µM). In short, it runs like this:
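SBE-bla HEK 293T, 4,000 cells/well, plated o/n; cpd in DMSO, 5 hr, 37 C/5% CO2; B/G FRET substrate 2 hr RT; ex 405, em 460/530 nm.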

Assay [8] is described as follows: Human pregnane X receptor (PXR) small molecule agonists, qHTS cell viability counter screen (AID 1346977). Further: nearly all actives have a fitted effect of over 50% in size. The procedure, abridged: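 PXR-Luc HepG2, 2,000 cells/well, 5% charcoal-stripped FBS; 5hr settle; cpd 24hr, 37C/5% CO2; CellTiter-Fluor at 23hr, read 1hr later (fluorescence).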
Assay [9] in a line: Caspase-3/7 induction in HepG2 cells by small molecules, qHTS assay (AID 1346978). Further: nearly all actives have a fitted effect of over 15% in size. In short, it runs like this: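 Wild-type HepG2 cells, 2,000/well, settled 5 hr at 37 C and 5% CO2, then compound-treated for 17 hr; caspase-3/7 activity read by luminescent Caspase-Glo 3/7 after 30 min at room temperature.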
Assay [10] can be described thus: Caspase-3/7 induction in CHO-K1 cells by small molecules, qHTS cell viability counter screen (AID 1346979). Further: nearly all actives have a fitted effect of over 35% in size. Further: potency means the concentration at half of the fitted maximal effect. The procedure, abridged:
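Cells (CHO-K1, wild type) are plated at 1,500 per well and incubated 5hr. Test compounds in DMSO are then pinned in, followed by 16hr at 37C and 5% CO2. Viability is read by CellTiter-Fluor fluorescence after 1hr.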

The nature of assay [11]: Caspase-3/7 induction in CHO-K1 cells by small molecules, qHTS assay (AID 1346980). Further: nearly all actives have a fitted effect of over 15% in size. In short, it runs like this: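 Wild-type CHO-K1 cells exposed to compounds for 17hr at 37 C, 5% CO2. Caspase-3/7 activity then measured by Caspase-Glo 3/7 luminescence after 30min at room temperature.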
Assay [12] concerns the target Nuclear receptor subfamily 1 group I member 2 (Homo sapiens) (UniProt O75469). Kind of assay: Human pregnane X receptor (PXR) small molecule agonists, qHTS assay (AID 1346982). Further: nearly all actives have a fitted effect of over 35% in size. The procedure, abridged: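 Reporter HepG2 cells expressing PXR-Luc are cultured in charcoal-stripped FBS (5%), treated with compounds for 24 hr at 37 C, and assayed by ONE-Glo luminescence after 30 min at room temperature.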

Assay [13] has as its target Acetylcholinesterase (Homo sapiens) (UniProt P22303). Kind of assay: Acetylcholinesterase (AChE) small molecule antagonists: colormetric cell-based qHTS assay (AID 1347395; calls by dose curve; further: nearly all actives have a fitted effect of over 30% in size; further: potency means the concentration at half of the fitted maximal effect). In short, it runs like this:
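Colorimetric read-out: DTNB detects thiocholine released when cellular AChE in SH-SY5Y cells hydrolyses acetylthiocholine. Cells attached overnight, received compound for 30 min at 37 C, then substrate mix for 90 min at 37 C.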

The nature of assay [14]: qHTS assay to identify small molecule agonists of the TGF-beta/Smad signaling pathway - cell viability counter screen (AID 1346829). Further: top concentration of the series differs between compounds; nearly all actives have a fitted effect of over 45% in size. The procedure, abridged: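 Cytotoxicity counter screen: CellTiter-Glo luminescence (30 min, room temperature) measured in the SBE-bla HEK 293T reporter wells after 5 hr compound treatment at 37 C and the 2 hr substrate step.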
Assay [15] deals with Thyrotropin-releasing hormone receptor (Homo sapiens) (UniProt P34981). Kind of assay: qHTS assay to identify small molecule antagonists of the thyrotropin-releasing hormone receptor (TRHR) signaling pathway (AID 1346877; active means well fitted inhibition curve with a large enough effect in the repeat runs, not every such curve was filed as active; further: series mostly up to about 51 µM). The procedure, abridged: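 Kinetic fluorescence (3 min, 1 s resolution) following stimulation with TRH at 1 nM final; HEK293 cells bearing human TRHR; 5 min compound preincubation at RT; concentration-response over 15 points, triplicates.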

For assay [16] the target is unchanged. Kind of assay: qHTS assay to identify small molecule agonists of the thyrotropin-releasing hormone receptor (TRHR) signaling pathway (AID 1346891; calls by dose curve; further: series mostly up to about 58 µM). In short, it runs like this: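 Intracellular calcium rise, read as fluorescence every second for 3 min, served as the agonist signal in dye-loaded HEK293 cells expressing TRHR; each compound ran at 15 concentrations in triplicate.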

Assay [17] can be described thus: Caspase-3/7 induction in HepG2 cells by small molecules, qHTS cell viability counter screen (AID 1346981). Further: series mostly up to about 92 µM; nearly all actives have a fitted effect of over 30% in size. The procedure, abridged:
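In this quantitative HTS counter screen, compounds delivered in DMSO were left on unmodified HepG2 cells for 16 hr at 37 C. Viability was then determined fluorometrically with CellTiter-Fluor, in parallel with caspase-3/7 induction in the same wells.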

For assay [18], the target named is Nuclear receptor subfamily 1 group I member 2 (Rattus norvegicus) (UniProt Q9R1A7). Kind of assay: Rat pregnane X receptor (rPXR) activation by small molecules, qHTS assay (AID 1346983). Further: nearly all actives have a fitted effect of over 20% in size. The following applies: rPXR luciferase reporter cells, One-Glo luminescence, 24 h; stronger effect = higher value. In short, it runs like this:
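Cell-based rPXR activation assay: rPXR cells, 2,000 per well, rested 5hr at 37 C, then exposed to compounds in DMSO for 24 hr at 37 C. Luciferase activity read by One-Glo luminescence after 30 min at room temperature.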

Assay [19] has as its target Nuclear receptor subfamily 1 group I member 2 (Homo sapiens) (UniProt O75469). Kind of assay: CYP3A4 induction through human pregnane X receptor (PXR) by small molecules, qHTS assay (AID 1346984). Further: nearly all actives have a fitted effect of over 40% in size. The procedure, abridged:
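Induction measured in HepG2-based DPX-2 cells co-expressing human PXR and a CYP3A4 promoter-driven luciferase. After a 24-hour compound exposure, cells received CYP3A4 luciferin substrate at 3uM final for 3 hours, and light output was then recorded.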

The target is the same in assay [20]. Kind of assay: Human pregnane X receptor (PXR) activation by small molecules, qHTS assay (AID 1346985). Further: nearly all actives have a fitted effect of over 40% in size. In short, it runs like this:
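DPX-2 cells (HepG2 co-transfected with a PXR response element and a CYP3A4-promoter luciferase construct) were seeded at 2,000 per well, rested 5 hr at 37C, then exposed to DMSO-dissolved compounds for 24 hr. Activation was read as luciferase luminescence.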

Values without a mark were called inactive. Records with an inconclusive call do not appear. Calls of active or inactive are those of the source. Unless noted, the call rests on the fitted dose curve; in most records, active means well fitted curve in the direction sought with a large enough effect in the repeat runs; inconclusive means weak or mixed curves; inactive means no such curve, though single readings can be large; an effect the other way counts as inactive or inconclusive.
On the % scale 0 is the no-effect control and ±100 the full control effect.

Progesterone receptor (Homo sapiens), sequence (P06401 whole entry, looked up): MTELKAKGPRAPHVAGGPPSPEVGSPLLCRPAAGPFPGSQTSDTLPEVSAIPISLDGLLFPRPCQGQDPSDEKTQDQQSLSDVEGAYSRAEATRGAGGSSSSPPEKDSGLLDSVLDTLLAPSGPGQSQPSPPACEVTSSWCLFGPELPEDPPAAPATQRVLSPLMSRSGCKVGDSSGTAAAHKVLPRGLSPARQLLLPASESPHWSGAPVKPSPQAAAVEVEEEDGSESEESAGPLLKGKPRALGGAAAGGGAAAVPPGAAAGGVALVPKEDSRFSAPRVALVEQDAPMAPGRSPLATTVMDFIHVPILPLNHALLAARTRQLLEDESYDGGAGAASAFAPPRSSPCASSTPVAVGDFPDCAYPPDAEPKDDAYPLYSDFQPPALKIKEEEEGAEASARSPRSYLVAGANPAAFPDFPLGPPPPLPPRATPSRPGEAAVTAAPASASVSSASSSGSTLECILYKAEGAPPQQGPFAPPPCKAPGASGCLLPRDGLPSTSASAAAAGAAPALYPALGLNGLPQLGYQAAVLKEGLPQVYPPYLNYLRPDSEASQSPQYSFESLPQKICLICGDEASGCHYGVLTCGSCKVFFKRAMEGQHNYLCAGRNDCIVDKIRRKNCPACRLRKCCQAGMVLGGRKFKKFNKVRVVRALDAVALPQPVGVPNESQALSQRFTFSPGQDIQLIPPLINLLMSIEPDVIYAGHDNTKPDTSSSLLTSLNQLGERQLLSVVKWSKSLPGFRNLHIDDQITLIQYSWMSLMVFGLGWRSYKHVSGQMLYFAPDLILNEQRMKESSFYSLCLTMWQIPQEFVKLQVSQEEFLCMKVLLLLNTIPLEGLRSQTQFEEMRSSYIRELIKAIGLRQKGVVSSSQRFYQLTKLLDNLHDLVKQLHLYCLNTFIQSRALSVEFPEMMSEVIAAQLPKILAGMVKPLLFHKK
Thyrotropin-releasing hormone receptor (Homo sapiens), sequence (P34981 whole entry, looked up): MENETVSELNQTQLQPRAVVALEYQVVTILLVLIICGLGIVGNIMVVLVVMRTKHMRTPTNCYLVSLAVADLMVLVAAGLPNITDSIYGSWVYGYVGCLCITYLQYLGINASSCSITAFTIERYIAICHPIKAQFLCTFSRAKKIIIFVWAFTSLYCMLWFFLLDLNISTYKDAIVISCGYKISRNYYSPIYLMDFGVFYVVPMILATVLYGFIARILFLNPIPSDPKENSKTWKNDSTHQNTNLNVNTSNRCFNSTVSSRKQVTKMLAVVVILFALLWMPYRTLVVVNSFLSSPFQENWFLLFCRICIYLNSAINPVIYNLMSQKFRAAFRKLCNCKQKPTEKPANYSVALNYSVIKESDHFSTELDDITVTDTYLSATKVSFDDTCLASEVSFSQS
Acetylcholinesterase (Homo sapiens), sequence (P22303 whole entry, looked up): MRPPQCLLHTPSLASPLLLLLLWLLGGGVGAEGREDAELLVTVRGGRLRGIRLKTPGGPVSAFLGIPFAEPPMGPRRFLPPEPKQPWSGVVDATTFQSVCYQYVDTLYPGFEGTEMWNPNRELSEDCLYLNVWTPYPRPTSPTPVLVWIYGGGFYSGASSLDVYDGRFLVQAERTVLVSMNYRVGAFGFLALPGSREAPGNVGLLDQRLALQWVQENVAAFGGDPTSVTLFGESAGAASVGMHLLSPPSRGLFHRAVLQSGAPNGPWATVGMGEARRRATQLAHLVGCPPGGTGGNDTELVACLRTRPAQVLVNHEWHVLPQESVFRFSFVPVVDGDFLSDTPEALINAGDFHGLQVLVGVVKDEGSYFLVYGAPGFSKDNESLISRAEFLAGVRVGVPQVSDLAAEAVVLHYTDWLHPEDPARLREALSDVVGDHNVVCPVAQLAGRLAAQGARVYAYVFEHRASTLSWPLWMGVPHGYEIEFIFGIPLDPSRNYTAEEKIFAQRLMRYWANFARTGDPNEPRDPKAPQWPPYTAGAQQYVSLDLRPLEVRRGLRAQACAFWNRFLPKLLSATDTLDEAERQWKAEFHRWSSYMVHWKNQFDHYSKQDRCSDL
Nuclear receptor subfamily 1 group I member 2 (Homo sapiens), sequence (O75469 whole entry, looked up): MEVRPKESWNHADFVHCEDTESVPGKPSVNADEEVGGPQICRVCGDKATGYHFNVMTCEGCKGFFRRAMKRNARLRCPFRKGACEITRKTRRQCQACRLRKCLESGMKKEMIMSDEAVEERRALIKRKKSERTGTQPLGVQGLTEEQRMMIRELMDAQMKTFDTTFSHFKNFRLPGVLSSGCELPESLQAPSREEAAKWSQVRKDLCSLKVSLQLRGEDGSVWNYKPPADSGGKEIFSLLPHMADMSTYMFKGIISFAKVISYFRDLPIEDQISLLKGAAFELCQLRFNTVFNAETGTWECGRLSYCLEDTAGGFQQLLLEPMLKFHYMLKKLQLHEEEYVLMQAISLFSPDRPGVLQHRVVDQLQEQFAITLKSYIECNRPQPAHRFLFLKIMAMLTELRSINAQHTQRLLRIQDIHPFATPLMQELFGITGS
Nuclear receptor subfamily 1 group I member 2 (Rattus norvegicus), sequence (Q9R1A7 whole entry, looked up): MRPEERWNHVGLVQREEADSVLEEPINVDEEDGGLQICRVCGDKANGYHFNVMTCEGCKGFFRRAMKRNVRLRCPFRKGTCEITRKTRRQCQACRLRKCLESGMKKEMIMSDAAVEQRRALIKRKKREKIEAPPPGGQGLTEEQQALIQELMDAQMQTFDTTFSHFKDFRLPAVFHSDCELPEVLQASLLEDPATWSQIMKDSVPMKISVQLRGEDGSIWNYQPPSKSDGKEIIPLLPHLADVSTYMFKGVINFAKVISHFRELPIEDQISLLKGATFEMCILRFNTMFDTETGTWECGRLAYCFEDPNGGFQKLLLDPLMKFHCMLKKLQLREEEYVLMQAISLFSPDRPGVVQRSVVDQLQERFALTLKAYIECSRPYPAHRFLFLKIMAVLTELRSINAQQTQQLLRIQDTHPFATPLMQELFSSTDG

Regarding `O=C1NC(=O)C(=O)C(=O)N1`, the Potency entry in [1], in assay [2], in assay [3], in assay [4], in [5] and in assay [6] was “inactive” each time. Moreover, the Potency result in assay [8], in [9], in assay [10], in [11], in assay [12] and in [13] was “inactive” throughout. Moreover, the molecule was classed as inactive in assay [7].

`Nc1c(Br)cc(Br)c2c1C(=O)c1ccccc1C2=O`: the values for the activity change, negative = cytotoxicity in assay [1], in [4] and in assay [14] were -8.67% [at 19 µM], -0.481% [at 18.9 µM] and 9.34% [at 15.8 µM], respectively. For the same molecule, the activation in assay [2] was 0.744% [at 19 µM]; in assay [7], -5.21% [at 15.8 µM]; in assay [16], -0.213% [at 11.8 µM]; in assay [12], 3.29% [at 19 µM]. The activity change, negative = inhibition in [3] is 9.35% [at 18.9 µM]. The viability change, negative = cytotoxic in assay [6] was 4.07% [at 15.8 µM]. Further, the activity, negative = inhibition in [15] was -4.46% [at 10.5 µM]; in assay [13] it was 1.8% [at 23.6 µM]. Also, the caspase activation in assay [9] was 0.187% [at 19 µM]. The Potency in assay [10] was 14.5 µM (active). Also, the caspase-3/7 activation in assay [11] was 3.36% [at 19 µM].

In the case of `CC1(C)[C@H](C(=O)O[C@H](C#N)c2cccc(Oc3ccccc3)c2)[C@@H]1C=C(Br)Br`, the Potency result in [1], in assay [2], in assay [4], in [6], in assay [14] and in assay [15] was “inactive” throughout. In addition, the Potency entry in assay [8], in [9], in assay [10], in assay [11] and in assay [17] was “inactive” each time. Also, the Potency in assay [3] was 17.2 µM (active). Also, in assay [16], the result was inactive.

With `CCC(C)(C)O`, the Potency result in assay [1], in assay [2], in assay [3], in [4], in assay [6] and in assay [14] was “inactive” in each case. For the same molecule, the Potency result in [15], in assay [8], in [9], in assay [10], in assay [11] and in assay [17] was “inactive” throughout. In addition, the Potency entry in assay [12] and in assay [13] was “inactive” throughout. For the same molecule, the molecule was called inactive in assay [7] and in [16].

Regarding `Cc1ccc(N)c(C)c1`, the Potency result in [1], in [2], in [3], in [4], in assay [14] and in [15] was “inactive” in each case. In addition, the Potency entry in assay [8], in [9] and in assay [12] was “inactive” in each case. In [16], the molecule was called inactive.

Take `CCSCc1ccccc1OC(=O)NC`: the Potency result in assay [1], in assay [2], in [3], in [4], in [6] and in assay [14] was “inactive” throughout. Also, the Potency entry in assay [15], in [8], in assay [9], in [10], in assay [11] and in assay [17] was “inactive” throughout. Further, in assay [12], the Potency entry is “inactive”. For the same molecule, the outcome in assay [7] and in assay [16] was inactive. Also, the Potency in [13] was 10 µM (active).

`C1CS1`: the Potency entry in assay [1], in assay [2], in assay [3], in assay [4], in assay [6] and in assay [14] was “inactive” throughout. For the same molecule, the Potency entry in assay [15], in [8], in assay [9], in assay [11], in [17] and in [12] was “inactive” each time. Also, the Potency entry in [13] was “inactive”. The molecule was classed as inactive in [7] and in [16].

For the molecule `C[N+]1(CCC(C(N)=O)(c2ccccc2)c2ccccc2)CCCCC1`, the Potency entry in assay [1], in [2], in assay [3], in [5], in assay [14] and in assay [15] was “inactive” throughout. Further, the Potency entry in assay [8], in [9], in [11], in [17], in [12] and in assay [20] was “inactive” each time. In assay [13], the Potency entry was “inactive”. Further, the result in assay [7], in assay [16] and in assay [19] was inactive. The max activation in assay [18] was -4.99%.
